Among all 87,000 compounds or so, about 360 (0.41%) were called active. Rule as the data show it: active = cytotoxicity above about 50%; inactive = the rest. The list comes from a sample in which actives are over-represented; it also holds similar structures and randomly drawn compounds.
Test: HT1080 cell viability loss – fluorescence readout (AID 620);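 also: cells exposed to compound overnight then 4 h with Alamar Blue; 0% = vehicle DMSO and 100% = killing control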
Conditions: at 10 µM, active compounds read high

SMILES | cytotoxicity
CN(C)c1ccc(C(=O)C(O)c2ccccc2)cc1 (configuration not stated) | -14% (inactive)
COc1cccc(-c2nnc3n2N=C(c2cc(OC)ccc2OC)CS3)c1 | 5.5% (inactive)
CN(C(=O)c1cc2n(n1)C(C(F)(F)F)CC(c1ccco1)N2)c1ccccc1 (configuration not stated) | 56.4% (active)
CC(C)(C)C1(c2ccccc2)NC(=O)N(CC(=O)N2CCOCC2)C1=O (configuration not stated) | 2.6% (inactive)
CCCCN(C)Cc1c(O)ccc2c(-c3ccccc3)cc(=O)oc12 | 11.9% (inactive)
CCOC(=O)N1CCN(C(=O)c2ccccc2-c2ccccc2)CC1 | 58.5% (active)
CCCCS(=O)(=O)/C=C\C=C/S(=O)(=O)CCCC | 94% (active)
CCn1c(SCC(=O)c2cc(C)n(-c3ccc(C(=O)OC)cc3)c2C)nnc1-c1cccnc1 | 69.6% (active)
O=S(=O)(c1ccccc1)N1c2cc(Cl)ccc2Oc2nc3ccccc3nc21 | -4.7% (inactive)
Cc1nc(NC(C)C)c2oc3ccccc3c2n1 | -2.5% (inactive)
CCOC(=O)c1c(C)[nH]c(C)c1C(=O)CSc1nnc(-c2ccc(OC(F)F)cc2)o1 | 0.8% (inactive)
O=C(Nc1ccc(N2CCOCC2)cc1)c1cc2ccccc2o1 | 1.6% (inactive)
COc1ccccc1C(=O)N1CCN(c2cccc(Cl)c2)CC1 | 53% (active)
O=C(CCc1ccccc1)Nc1ccc(Cl)cn1 | 52.1% (active)
N#CC1=C(N)Oc2cc(O)ccc2C1c1ccncc1 (configuration not stated) | -6.2% (inactive)
C=C(C)COc1ccc(-c2n[nH]c(C)c2-c2ccc(Br)cc2)c(O)c1 | 50.7% (active)
COc1cccc(OCC(=O)Nc2c(C(=O)Nc3ccc(OC)cc3OC)oc3ccccc23)c1 | 2.3% (inactive)
Cc1nn(-c2ccc(F)cc2)c2sc(C(=O)N3CCCCCC3)cc12 | -14% (inactive)
OC(CCN1CCCC1)(c1ccccc1)C1CCCCC1 (configuration not stated) | -2.5% (inactive)
COc1ccc(Nc2cc(C)nc(N3CCOCC3)n2)cc1 | 21.5% (inactive)
Cc1cc(C)n2cc(CSc3nc4cc(Cl)ccc4o3)nc2n1 | 1% (inactive)
COC(F)(C(=O)Nc1ccc2c(c1)C(=O)NC2=O)C(F)(F)F (configuration not stated) | 0.1% (inactive)
CCC(C)(C)NC(=O)CN(C(=O)CCC(=O)Nc1cc(C)ccn1)c1ccc2c(c1)OCO2 | -1.1% (inactive)
COc1cccc(Oc2cn[nH]c2-c2ccc(OC)cc2O)c1 | 19.1% (inactive)
N#CC1=C(N)Oc2cc(N)ccc2C1c1ccc(F)cc1 (configuration not stated) | -0.8% (inactive)

SMILES | cytotoxicity
CN(C)CCCN1c2ccccc2Sc2ccccc21 | 15.9% (inactive)
CCS(=O)(=O)n1nc(-c2ccc(Cl)cc2)nc1N | 0.1% (inactive)
Cc1ccc(C2CC(=O)Nc3cc4c(cc32)OCO4)o1 (configuration not stated) | 40% (inactive)
CCC(=O)Nc1nonc1-c1nc2ccccc2n1Cc1cccc2ccccc12 | 56.3% (active)
Cc1cc(NC(=O)CSc2nnc3c(C)cc4cc(C)c(C)cc4n23)no1 | 11.9% (inactive)
O=C(Nc1cccc(-c2cc3ccccc3oc2=O)c1)c1ccc(Br)o1 | -1.6% (inactive)
O=C(Nc1ccc(-c2nc3ccc(NC(=O)c4cccs4)cc3[nH]2)cc1)c1cccs1 | 16.4% (inactive)
COc1ccc(C(=O)C(CN2CCOCC2)c2ccccc2)cc1F (configuration not stated) | 25.3% (inactive)
O=C(CNS(=O)(=O)c1ccc(F)cc1)N1CCN(c2ccccc2)CC1 | 7% (inactive)
COc1ccc(CC(=O)NCc2nnc(SCC(=O)N3CCN(c4ccccc4)CC3)n2C)cc1 | -7% (inactive)
O=C1C2CC=C(Cl)CC2C(=O)N1c1ncn[nH]1 (configuration not stated) | -1.3% (inactive)
CC(=O)Nc1ccc2nc(-c3ccccn3)[nH]c2c1 | 7.2% (inactive)
CCOc1ccc(N(CC(=O)Nc2ccc(C)cc2)S(=O)(=O)c2c(C)noc2C)cc1 | 3.5% (inactive)
COc1ccccc1-c1nnc2sc(-c3ccc(N(C)C)cc3)nn12 | 33.1% (inactive)
CCOc1ccccc1NC(=O)CN(c1ccc(OC)cc1)S(=O)(=O)c1c(C)noc1C | 53.1% (active)
Cc1c(C(=O)Nc2ccc(-n3cnnn3)cc2)oc2ccccc12 | 26.2% (inactive)
NC(=O)c1ccccc1OCC(=O)NS(=O)(=O)c1ccc(Cl)cc1 | -12.8% (inactive)
CCOc1ccc(NC(=O)Cn2nnc(C(=O)NCc3ccco3)c2N)cc1 | 11.4% (inactive)
O=C(Cc1ccc(Br)cc1)OCC(=O)c1ccc2c(c1)OCCO2 | -6.8% (inactive)
O=C(Nc1ccc2nc(-c3cccs3)[nH]c2c1)c1cccs1 | 17% (inactive)
Cn1c(C(=O)N2CCC(C(=O)N3CCOCC3)CC2)cc2sccc21 | 4.3% (inactive)
COc1ccccc1-c1nnc(Nc2nc3c(OC)cccc3s2)o1 | 51.8% (active)
Cc1nc2c(sc3nc4c(cc32)COC(C)(C)C4)c(=O)n1CC(=O)NCc1ccco1 | 55.6% (active)
Cc1c(C(=O)Nc2nnc(C(F)(F)F)s2)oc2ccccc12 | 82.5% (active)
O=c1cc(-c2ccccc2)c2ccccc2[nH]1 | -2.5% (inactive)

SMILES | cytotoxicity
COC1=C(OC)c2ccccc2C(C(=O)O)N/C1=C(/C)Nc1ccncc1 (configuration not stated) | -1% (inactive)
C=CCn1cc(C(=O)OC)c(=O)c2cc(S(=O)(=O)N3CCC(C)CC3)ccc21 | 6.1% (inactive)
CC1=CC(C)(C)N(C(=O)c2ccccc2)c2ccc(C)cc21 | -8.8% (inactive)
Cn1c(SCC(=O)NC2CCCC2)nnc1-c1ccc(S(=O)(=O)N2CCOCC2)cc1 | 4.3% (inactive)
COC(=O)c1[nH]c2c(c1C)C(=O)CC(c1cccs1)C2 (configuration not stated) | 58.6% (active)
COc1ccc(CS(=O)(=O)/C(Cl)=C(/Cl)C(=O)Nc2ccc(OC)nc2)cc1 | 63.1% (active)
O=C(OC1CCS(=O)(=O)c2sccc21)c1ccccc1 (configuration not stated) | -6.9% (inactive)
Cc1ccccc1NC(=O)c1cccc2nccnc12 | -4.6% (inactive)
CCn1cnc2scc(-c3ccccc3)c2c1=O | 6% (inactive)
COc1ccccc1NC(=O)Cn1nc(C(F)(F)F)c2c1CCCC2 | -0.3% (inactive)
CC(=O)c1cccc(OCC(=O)c2cc(C)n(-c3cc(C)on3)c2C)c1 | 63.5% (active)
CC(=O)OC(Cn1ccnc1)c1ccccc1 (configuration not stated) | 7.8% (inactive)
Cc1cccc(NS(=O)(=O)Cc2ccccc2)n1 | -2.7% (inactive)
CCOc1ccccc1NC(=O)N1CCC(c2nc3ccc(C)cc3[nH]2)CC1 | -20.4% (inactive)
Cc1occc1C(=O)Nc1ccc2c(c1)OCCO2 | 11.2% (inactive)
Cn1cc(S(=O)(=O)NCc2cccs2)c(=O)n(C)c1=O | 0.5% (inactive)
CS(=O)(=O)N1CCCC(C(=O)NCCCN2CCc3ccccc3C2)C1 (configuration not stated) | -1.1% (inactive)
COC(=O)c1ccccc1S(=O)(=O)C(C)(C)C | 7.6% (inactive)
Cc1ccc2c(C)c(C(=O)Nc3nnc(C)s3)oc2c1 | 1.1% (inactive)
COc1ccc(Nc2nc(C)cc(C)c2C(N)=O)cc1 | 3.9% (inactive)
O=C(CCl)Nc1cccc(-c2cnc3ccccc3n2)c1 | 98.8% (active)
Cc1ccc2c(c1)[C@H]1OCC[C@H]1[C@@H](c1ccncc1)N2 | -2.2% (inactive)
CCOC(=O)CS(=O)(=O)c1nc(-c2ccccc2)cc(C(F)(F)F)n1 | 8.3% (inactive)
Cc1nnc(SCCn2c(N3CCN(C)CC3)nc3c2c(=O)n(C)c(=O)n3C)s1 | -3.5% (inactive)
Cc1ccc(NCC(=O)N/N=C\C(Br)=C\c2ccccc2)cc1 | 8.3% (inactive)

SMILES | cytotoxicity
O=C(C1CCCN1S(=O)(=O)c1ccc(Cl)c(Cl)c1)N1CCCCC1 (configuration not stated) | -5% (inactive)
Cc1cc(C)n(/N=C\c2c(O)ccc3ccccc23)c(=O)c1C(N)=O | 0% (inactive)
Cc1cc(NC(=O)COC(=O)c2ccc(NS(=O)(=O)c3ccc(C)c(C)c3)cc2)no1 | -8.8% (inactive)
Cc1ccccc1NCC(=O)N/N=C/C(Br)=C/c1ccccc1 | -17.1% (inactive)
Cc1nn(-c2ccccc2)c(C)c1C(=O)OCC(=O)NCc1ccco1 | -6.6% (inactive)
CCC1=C2CC[C@H]3C(=O)N(CC)C(=O)[C@H]3[C@H]2[C@@]2(Cc3ccccc3)C(=O)N(CC3CC3)C(=O)N2C1=O | 2.7% (inactive)
COc1ccc(NC(=O)CSc2nnc(-c3ccccc3C)n2C)cc1 | 3% (inactive)
CCOC(=O)C1CCN(C(=O)Nc2ccc3nc(C)c(C)nc3c2)CC1 | 2.9% (inactive)
c1ccc(CCn2c(C3CC3)nc3ccccc32)cc1 | -16.9% (inactive)
CSC1CCCCC1(O)CSc1nc2ccccc2o1 (configuration not stated) | -0.9% (inactive)
O=S(=O)(Nc1cccc2c1ccc1cccn12)c1cccs1 | -4.6% (inactive)
O=C(c1ccccc1F)N1CCN(c2cccc(C(F)(F)F)c2)CC1 | -6.8% (inactive)
Cc1cc(C)n(-c2nnc(C)n2/N=C/c2cc(Br)ccc2OCc2ccccc2)n1 | 5.9% (inactive)
CCOc1cc(S(=O)(=O)N2CCN(c3ccc(F)cc3)CC2)c(OCC)cc1-n1cnnn1 | 2.6% (inactive)
CC1CCc2c(sc3ncnc(SCC(=O)c4ccccc4)c23)C1 (configuration not stated) | 4.4% (inactive)
CC1=CC(C)(C)N(S(=O)(=O)c2ccc(C)cc2)c2cc(C)ccc21 | 63.7% (active)
Cc1cc2nc(NC3=NCN(CCCN4CCOCC4)CN3)nc(C)c2cc1C | 4.7% (inactive)
COc1ccc(C2C3=C(CC(C)(C)CC3=O)Oc3ncn(CCCn4ccnc4)c(=N)c32)cc1 (configuration not stated) | 20.5% (inactive)
CN1CCN(C(=O)c2ccc(C3SCC(=O)N3Cc3ccco3)cc2)CC1 (configuration not stated) | -8.2% (inactive)
CCN(CC)c1ccc2cc(-c3nc4ccccc4n3C)c(=O)oc2c1 | 62% (active)
O=C(NCC(c1cccs1)N1CCOCC1)c1ccc(Br)o1 (configuration not stated) | 56.3% (active)
COC(=O)N1[C@H](C)C=C[C@]1(Cc1ccccc1)C(=O)OC | -24.7% (inactive)

Reference: PubChem BioAssay AID620 (Sanford-Burnham Center for Chemical Genomics, 2007)
